# Bioassay records: PubChem BioAssay, The Scripps Research Institute Molecular Screening Center
# ADAM17 inh: inhibitors of human ADAM17; inhibition, % at 6.95 µM; AID 720648; 0.83% of 370,000 active; P78536; recombinant ADAM17, EDANS/DABCYL FRET peptide cleavage;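 active means inhibition above the mean of compounds lying between control limits plus 3 SD, set per campaign, cut at about 8.5% in these data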
# HGIII-sPLA2 inh: Blocks human group III sPLA2 activity; 0.56% of 370,000 active; QFRET BODIPY PC-A2 liposome hydrolysis, fluorescence; Q9NZ20; inhibition, % at 12.2 µM;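 active means inhibition above mean plus 3 SD of compounds lying within the high and low control bounds, cut at about 19% in these data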
# proKLK7 act: activators of human kallikrein-7 zymogen | P49862 | purified proKLK7, EDANS-DABCYL substrate fluorescence; 100% is mature enzyme control, 0% vehicle | activation, % at 7 µM | 0.9% of 370,000 active;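 active means activation above the mean of all tested compounds plus 3 SD, computed per campaign excluding outliers beyond control limits, cut at about 13% in these data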
# PLC-beta3 inh: blocks human PLC-beta3 enzyme activity; Q01970; Purified PLC-beta3, fluorogenic substrate, fluorescence; inhibition, % at 12.2 µM; 0.18% of 370,000 active; AID 720704
# ADAM10 inh: inhibitors of human ADAM10; inhibition, % at 7 µM; recombinant ADAM10, EDANS/DABCYL FRET peptide cleavage, 3 h; 0.62% of 370,000 active; O14672;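 active means inhibition above a per-campaign cutoff equal to the mean of compounds falling between control-based bounds plus 3 SD, cut at about 20% in these data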
# Target sequence (O14672 214-748 limits assumed): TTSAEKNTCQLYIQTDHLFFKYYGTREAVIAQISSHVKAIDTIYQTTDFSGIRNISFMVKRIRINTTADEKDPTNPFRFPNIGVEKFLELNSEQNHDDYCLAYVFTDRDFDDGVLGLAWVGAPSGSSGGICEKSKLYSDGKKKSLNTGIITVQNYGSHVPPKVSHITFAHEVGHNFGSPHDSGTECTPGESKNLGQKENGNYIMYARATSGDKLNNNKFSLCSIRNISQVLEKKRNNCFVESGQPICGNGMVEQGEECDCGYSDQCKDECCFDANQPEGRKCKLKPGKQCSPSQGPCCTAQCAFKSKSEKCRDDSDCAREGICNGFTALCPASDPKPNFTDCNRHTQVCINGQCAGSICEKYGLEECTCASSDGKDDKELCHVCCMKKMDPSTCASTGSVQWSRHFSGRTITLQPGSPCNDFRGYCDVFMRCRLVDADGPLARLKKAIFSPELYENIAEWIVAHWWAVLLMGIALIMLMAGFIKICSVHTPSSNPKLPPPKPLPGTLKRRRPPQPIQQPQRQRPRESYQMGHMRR
# PLC-gamma1 inh: inhibitors of human phospholipase C gamma1; 0.84% of 370,000 active; inhibition, % at 12.2 µM; AID 720700; P19174; purified PLC-gamma1, fluorogenic substrate, fluorescence; in the data active means inhibition above about 9.5%
# PLCgamma1 ctr: counter-screen for PLC-beta3 inhibitors: inhibitors of human PLC-gamma1 | 3.1% of 3,300 active | shares compounds with PLC-gamma1 inh | inhibition, % at 12.3 µM | purified PLC-gamma1, fluorogenic substrate, fluorescence; in the data active means inhibition above about 9.5%
# PLCbeta3 conf: confirmation of human PLC-beta3 inhibitors | shares compounds with PLC-gamma1 inh | purified PLC-beta3, fluorogenic substrate fluorescence | inhibition, % at 12.3 µM | 1% of 3,300 active
# Hits are given with their value; . = inactive; / = no result shown. A selection: hits, their analogues and other compounds. The true share with any hit is near 3.4%. Unless noted, no stated cut-off is given here; in the data, active means inhibition above about 11%; inactive means the rest.
SMILES,ADAM17 inh,HGIII-sPLA2 inh,proKLK7 act,PLC-beta3 inh,ADAM10 inh,PLC-gamma1 inh,PLCgamma1 ctr,PLCbeta3 conf
CCCCOc1cccc(C(=O)Nc2ccc(N3CCN(CC)CC3)cc2)c1,.,.,.,11,.,.,.,.
CC(=O)c1cc(-c2cccc(Cl)c2O)c(=O)n2c1CCC2,.,.,.,.,.,.,/,/
CCOc1ccc(C(=O)c2cc([N+](=O)[O-])ccc2Cl)cc1,.,.,.,15,.,13,.,.
COc1cc(NS(=O)(=O)c2ccc(NC(=S)NC(=O)COc3ccccc3OC)cc2)nc(OC)n1,.,.,.,.,.,13.7,.,.
CCOc1ccc(CCNC(=O)COC(=O)c2cccnc2OCC)cc1OCC,.,.,.,.,.,.,/,/
COc1cccc(NC(=S)N2CCCC2c2ccc(OC)c(OC)c2)c1 (configuration not stated),.,.,.,.,.,11,.,.
Cc1onc(-c2c(Cl)cccc2Cl)c1C(=O)Nc1ccc2c(c1)OCCO2,.,.,.,.,.,.,/,/
COc1cc(NS(=O)(=O)c2ccc(NC(=S)NC(C)=O)cc2)nc(OC)n1,.,.,.,13.8,.,16.0,.,.
CCOC(=O)NC(=O)CSc1nc2ccccc2[nH]1,.,.,.,.,.,.,/,/
COCCCNC(=O)C[C@@H]1C[C@@]2(C(=O)OC)CCCCC=C2N(Cc2cccc3ccccc23)C1=O,.,.,.,.,.,.,/,/
O=C(N[C@@H](Cc1ccccc1)C(=O)N1CCC2CCN(S(=O)(=O)c3ccccc3)CC21)[C@@H]1CCCN1 (some centres not stated),.,.,.,.,.,.,/,/
Cc1nc2ccc(NC(=O)c3ccc(F)cc3Cl)cc2c(=O)[nH]1,.,.,.,.,.,.,/,/
COCCN1C(=O)c2oc3cc(C)c(C)cc3c(=O)c2C1c1cccc(O)c1 (configuration not stated),.,.,.,.,.,14.9,.,.
Cc1noc(C)c1S(=O)(=O)Nc1ccc2c(c1)C(=O)N([C@H](C)CO)C[C@H](C)[C@H](CN(C)C(=O)NC(C)C)OCCCC[C@@H](C)O2,.,.,.,.,.,10.9,.,.
O=C(C=Cc1ccc(OCc2ccccc2)cc1)c1c(F)cccc1F,.,.,.,.,.,.,/,/
CCCCCCCCN1C(=O)[C@@H](CC(=O)NCc2cccc3ccccc23)C[C@@]2(C(=O)OC)C1=C[C@H](C(C)C)O[C@@H]2C1CC1,.,.,.,.,.,.,/,/
CN1CCN(C(=S)Nc2ccc(Cl)cc2Cl)CC1,.,.,.,.,.,10,.,.
Clc1cc(Cl)c2nc(N3CCCCC3)sc2c1,.,.,.,.,.,9.9,.,.
O=C(/C=C/c1cccs1)Nc1ccncc1,.,.,.,.,.,.,/,/
O=C(Nc1nc(-c2ccc(F)cc2)cs1)C1CCCO1 (configuration not stated),.,.,.,.,.,11.7,.,.
Cc1ccc(CCN2CC(C(=O)NCc3cccnc3)CC2=O)cc1 (configuration not stated),.,.,.,.,.,12,.,.
COc1ccc(NS(=O)(=O)c2cccc(C(=O)NNC(=O)COc3ccccc3)c2)cc1,.,.,.,.,.,9.6,.,.
COc1ccc(-n2c(COc3ccc(Cl)cc3)nnc2SCC(=O)Nc2ccc(Oc3ccccc3)cc2)cc1,.,.,.,.,.,.,/,/
CCOC(=O)[C@]12CCCC3=C1N(CCC3)C(=O)[C@@H](CC(=O)N1CCC(c3ccccc3)CC1)C2,.,.,.,.,.,.,/,/
CCCN1CCC(NC(=O)Nc2ccc(OC)c(OC)c2)CC1,.,.,.,.,.,10.1,.,.
SMILES,ADAM17 inh,HGIII-sPLA2 inh,proKLK7 act,PLC-beta3 inh,ADAM10 inh,PLC-gamma1 inh,PLCgamma1 ctr,PLCbeta3 conf
O=C(CSc1nc2ccccc2c(=O)[nH]1)NC1CCCCC1,.,.,/,.,.,.,/,/
CC(C)N(C(=O)[C@H]1C[C@H](CC(=O)NCCCn2ccnc2)C(=O)N2CCc3c([nH]c4cc(-c5ccco5)ccc34)[C@]12C)C(C)C,.,.,.,.,.,.,/,/
O=C(CCNC(=O)c1ccccc1Cl)Nc1ccc2c(c1)OCO2,.,.,.,.,.,11.0,.,.
Nn1c(SCC(=O)NC2CCCCC2)nnc1-c1cc(-c2ccc(F)cc2)n[nH]1,.,.,.,.,.,.,/,/
COc1ccc(-n2c(C)c(C(C)=O)c3cc(O)ccc32)cc1,.,.,.,.,.,.,/,/
CC(=O)N1C[C@@H](CO)[C@@H]2C[C@H]1c1ccccc1N2C,.,.,.,.,.,.,/,/
Cc1nc(-c2ccncc2)nc(NCCNc2ncccc2C(F)(F)F)c1Cl,.,.,.,.,.,12,.,.
CCN(Cc1cn(Cc2ccccc2)nn1)S(=O)(=O)c1ccc(F)cc1Br,.,.,.,.,.,.,/,/
CNc1nc(N)c([N+](=O)[O-])c(Nc2ccccc2)n1,.,.,/,.,.,.,/,/
CCSc1nc2ccccc2n1CC(=O)OC,.,.,.,.,.,12.6,.,.
O=C1NC(c2ccc(-c3ccccc3[N+](=O)[O-])o2)C(C(=O)c2ccccc2)C(O)(C(F)(F)F)N1 (configuration not stated),.,.,.,11.4,.,.,.,.
Cc1cc(C(=O)Nc2ccccc2N2CCOCC2)no1,.,.,.,.,.,.,/,/
COc1ccc(C2C(C(=O)NCc3ccccn3)CCC(=O)N2c2cc(OC)c(OC)c(OC)c2)cc1 (configuration not stated),.,.,.,.,.,10,.,.
CCCCN(C)C(=O)C1CCN(S(=O)(=O)c2ccc3[nH]c(=O)oc3c2)CC1,.,.,.,.,.,.,/,/
COc1ccccc1NC(=O)COc1ccc(C(=O)OCC(=O)NC(C)(C)C)cc1OC,.,.,.,.,.,12.6,.,.
CO/N=C/c1cc([N+](=O)[O-])ccc1Sc1ccc(C)cc1,.,.,.,.,.,10,.,.
O=C(NCCc1ccc2c(c1)OCO2)c1cc(-c2ccccc2)c(N2CCOCC2)s1,.,.,.,.,.,.,/,/
